Results filed as inconclusive are left out. Entries that show only a call come without a potency. Calls of active or inactive are those of the source. Calls follow the shape of the full dose curve.
Potency is read from the fitted curve at half-maximal effect.

This assay is described as follows: qHTS assay to identify small molecule antagonists of the estrogen receptor alpha (ER-alpha) signaling pathway using the BG1 cell line (AID 743080).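 Also: BG1 cells stimulated with 17beta-estradiol alongside compound; nearly all actives have a fitted effect of over 25% in size.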 As to conditions: BG1Luc4E2 ERE-luciferase antagonist mode, luminescence; series mostly up to 70.3 µM. The source says:
National Center for Advancing Translational Sciences [NCATS]
NIH Chemical Genomics Center [NCGC]
U.S. Environmental Protection Agency [EPA]
National Institutes of Environmental Health Sciences [NIEHS]
National Toxicology Program [NTP]
U.S. Food and Drug Administration [FDA]
Estrogen receptor (ER), a nuclear hormone receptor, plays an important role in development, metabolic homeostasis and reproduction. Endocrine disrupting chemicals (EDCs) and their interactions with steroid hormone receptors like ER causes disruption of normal endocrine function. Therefore, it is important to understand the effect of environmental chemicals on the ER signaling pathway. To identify ER antagonists, BG1-Luc-4E2 cell line (provided by Dr. Michael Denison from University of California) has been used to screen the Tox21 10K compound library. BG1Luc4E2 cell line endogenously expresses full-length ER-alpha and is stably transfected with a plasmid containing four estrogen responsive elements (ERE) upstream of a luciferase reporter gene.
Tox21 Assay Protocol Summary:
BG1-Luc-4E2 cells were cultured in phenol red free assay medium containing 10% charcoal stripped FBS for 5 days before the assay was performed. The cells were dispensed at 4,000 cells/4 uL of assay medium per well into white wall/solid-bottom 1536-well plates using a Multidrop Combi (ThermoFisher Scientific, Waltham, MA) dispenser. The assay plates were incubated at a 37C and 5% CO2 for 24 h, and then 23 nL of compounds dissolved in DMSO, positive controls or DMSO only was transferred to the assay plate using a Pintool station (Kalypsys, San Diego, CA), followed by addition of 1 uL of 17beta-estradiol in assay medium using a Flying Reagent Dispenser (Aurora Discovery, San Diego, CA). After the plates were incubated at 37 C and 5% CO2 for 21.5 h, 1 uL of CellTiter-Fluor reagent (Promega, Madison, WI) of measuring cytotoxicity was added using Flying Reagent Dispenser (FRD) to each well. The assay plates were incubated at 37 C and 5% CO2 for additional 30 min and the fluorescence intensity was quantified by a ViewLux plate reader (PerkinElmer, Shelton, CT). For measuring luciferase reporter gene activity, 4 uL of ONE-Glo reagent (Promega) was added to each plate using an FRD and luminescence was quantified by a ViewLux plate reader after 30 min incubation at room temperature.
(In general: Quantitative high-throughput screening tests each substance at several concentrations.)
For the molecule `CN1CCCC(n2nc(Cc3ccc(Cl)cc3)c3ccccc3c2=O)CC1` (stereo not given), the Potency result was “inactive”. Turning to `C=C/C(C)=C/C/C=C(\C)CCC=C(C)C`, the Potency result was “inactive”. `C1C[C@@H]2[C@H]3CC[C@H](C3)[C@@H]2C1`: the Potency result is “inactive”. The value for `CC=C(Cl)Cl` was “inactive”. With `CCC(C)(C)OC`, the Potency result is “inactive”. The value for `O=c1[nH]ncc2ccccc12` was “inactive”; that for `CC(C)=CCC/C(C)=C/CC/C(C)=C/CCC(=O)OC/C=C(\C)CCC=C(C)C` was “inactive”. Take `O=C(/C=C/c1ccc(O)c(O)c1)O[C@@H]1C[C@@](OC(=O)/C=C/c2ccc(O)c(O)c2)(C(=O)O)C[C@@H](O)[C@@H]1O`: the Potency entry was “inactive”. The value for `CN(C)CCN1C(=O)c2ccccc2N(C)c2ccccc21` was “inactive”; that for `Cc1ccco1` was “inactive”; that for `CC(O)c1ccccc1` (stereo not given) was “inactive”. Regarding `CCCCCCC(C)(C)C(=O)O`, the Potency entry was “inactive”.

Turning to `CC(C)(C)C(=O)C(=O)O`, the Potency result is “inactive”. To `CCCC(C(=O)OCCN(CC)CC)(c1ccccc1)c1ccccc1` belongs “inactive”.

In the case of `O=C(Cn1ccnc1[N+](=O)[O-])NCCO`, the Potency entry is “inactive”. To `O=Cc1c2ccccc2c(Cl)c2ccccc12` belongs “inactive”. To `COC(=O)CS` belongs “inactive”; to `C=C(C)[C@@H]1CCC2=CCC[C@@H](C)[C@]2(C)C1`, “inactive”. To `COc1cc(N)c(Cl)cc1C(=O)NC1CCN(CCCOc2ccc(F)cc2)CC1OC` (stereo not given) belongs “inactive”; to `CC(C)COCC(CN(Cc1ccccc1)c1ccccc1)N1CCCC1` (stereo not given), “inactive”.

`CC1(CN2CCC(n3c(=O)[nH]c4ccccc43)CC2)OCc2ccccc2-n2cccc21` (stereo not given): the Potency was 29.8 µM (active). In the case of `CN1C(=O)OC(C)(C)C1=O`, the Potency entry is “inactive”. To `CCOC(=O)C1=C(C)NC(C)=C(C(=O)OC)C1c1cccc(Cl)c1Cl` (stereo not given) belongs “inactive”; to `CCOC(=O)/C=C/C(=O)OCC`, “inactive”; to `Brc1cc(Br)c(Oc2cc(Br)c(Br)cc2Br)cc1Br`, “inactive”.

`O=C1c2ccccc2C(=O)C1(O)O`: the Potency result is “inactive”. In the case of `N#CCCN(CCO)CCO`, the Potency result was “inactive”. The value for `C=C(C)C(=O)OCCCCCCCCCCCCC` was “inactive”. The value for `CN1C[C@H](C(=O)N[C@]2(C)O[C@@]3(O)[C@@H]4CCCN4C(=O)[C@H](Cc4ccccc4)N3C2=O)C[C@@H]2c3cccc4[nH]cc(c34)C[C@H]21` was “inactive”. To `CCc1ccccc1` belongs “inactive”; to `FC(F)(F)c1ccccc1Cl`, “inactive”; to `CN1C(C(=O)Nc2ccccn2)=C(O)c2sccc2S1(=O)=O`, “inactive”.

For the molecule `C/C=C/C=C/C=O`, the Potency result is “inactive”. Take `CCOC(=O)c1ccc(OCCN2C[C@H](O)[C@@H](O)[C@H](O)[C@H]2CO)cc1`: the Potency result was “inactive”. The value for `O=C(CCc1ccc(O)cc1)c1c(O)cc(O)cc1O` was “inactive”; that for `O=C1NC(=O)c2cc([N+](=O)[O-])ccc21` was “inactive”. To `C[C@H]1c2cccc(O)c2C(O)=C2C(=O)[C@]3(O)C(O)=C(C(N)=O)C(=O)[C@@H](N(C)C)[C@@H]3[C@@H](O)[C@@H]21` belongs “inactive”; to `C/C=C\C/C=C/CCCCCCCCOC(C)=O`, “inactive”; to `C=COCC(C)C`, “inactive”. The value for `CO[C@]1(NC(=O)CSC(F)F)C(=O)N2C(C(=O)O)=C(CSc3nnnn3CCO)CO[C@H]21` was “inactive”.

For the origin of these results see PubChem BioAssay (Tox21).
